# LAP4 TOR yeast – yeast TOR pathway LAP4-GFP modulation; GFP response vs DMSO, % at 10 µM; 320,000 compounds, 0.34% hits; AID 2023; S. cerevisiae LAP4-GFP multiplex, flow cytometry GFP, 3 h; median GFP as percent of DMSO wells;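 active = GFP response vs DMSO above a set limit, about the screen mean plus 3 SD, cut at about 150% in these data; inconclusive = under 70 cell events counted for the yeast strain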
# CIT2-GFP yeast – alters CIT2-GFP fluorescence in TOR pathway yeast screen; S. cerevisiae CIT2-GFP strain, flow cytometry, 3 h; 100 means same as DMSO wells; GFP response vs DMSO, % at 10 µM; 320,000 compounds, 0.065% hits;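 active = GFP response relative to DMSO above a set limit, near the screen mean plus 3 SD, cut at about 150% in these data; inconclusive = Fewer than 70 cells measured for a yeast strain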;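 note: ratio of well median GFP fluorescence to mean of DMSO wells on the plate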
# RPL19A TOR yeast – alters RPL19A-GFP fluorescence in TOR pathway yeast screen; S. cerevisiae RPL19A-GFP strain, flow cytometry, 3 h; stronger effect = lower value; percent response vs DMSO, % at 10 µM; 330,000 compounds, 0.3% hits; AID 2025;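 active = percent response vs DMSO below 50%; inconclusive = fewer than 70 events counted for the yeast strain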;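 note: median channel GFP fluorescence of the barcoded RPL19A-GFP strain; ratio of sample median GFP to plate DMSO average so 100% = DMSO; lower means less RPL19A-GFP as with rapamycin TOR inhibition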
# MEP2-GFP yeast – alters MEP2-GFP fluorescence in TOR pathway yeast screen. AID 2016. 330,000 compounds, 0.51% hits. S. cerevisiae MEP2-GFP strain, flow cytometry GFP, 3 h; 100% = DMSO control level. GFP response vs DMSO, % at 10 µM;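 active = GFP response versus DMSO above a set limit, roughly screen mean plus 3 SD, cut at about 180% in these data; inconclusive = fewer than 70 cells counted for a yeast strain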;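 note: median GFP fluorescence of the barcode-gated MEP2-GFP cells per well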
# GASC-1 inh – blocks human GASC-1 demethylase activity | Q9H3R0 | GST-JMJD2C(1-420) H3K9me3 demethylation, DELFIA europium | inhibition, % at 2.35 µM | 330,000 compounds, 0.069% hits;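 active = more than half of a compound's replicate wells show inhibition beyond 50%, single wells judged on their own value; inconclusive = some, but no more than half, of replicates pass 50% inhibition; inactive = no replicate passes 50% inhibition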;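 note: signal counts dimethyl H3K9 product captured on neutravidin plate; 0% = median of DMSO wells and 100% = 0.3 times that DMSO median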
# Target sequence (Q9H3R0 1-420 limits assumed): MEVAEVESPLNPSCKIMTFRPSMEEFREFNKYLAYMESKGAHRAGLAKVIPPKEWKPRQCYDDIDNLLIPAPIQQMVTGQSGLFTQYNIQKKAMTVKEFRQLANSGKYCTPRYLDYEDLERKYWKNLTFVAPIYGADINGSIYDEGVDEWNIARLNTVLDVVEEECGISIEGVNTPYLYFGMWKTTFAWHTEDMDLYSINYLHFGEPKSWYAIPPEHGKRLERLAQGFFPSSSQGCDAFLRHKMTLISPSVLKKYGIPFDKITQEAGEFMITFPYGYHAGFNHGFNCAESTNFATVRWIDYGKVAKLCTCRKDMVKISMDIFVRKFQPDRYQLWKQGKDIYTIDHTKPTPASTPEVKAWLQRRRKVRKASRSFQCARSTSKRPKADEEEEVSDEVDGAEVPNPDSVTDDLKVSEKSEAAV
# AGP1 TOR yeast – alters AGP1-GFP fluorescence in TOR pathway yeast screen | GFP response vs DMSO, % at 10 µM | S. cerevisiae AGP1-GFP multiplex flow cytometry, 3 h; GFP as percent of DMSO wells | 320,000 compounds, 0.02% hits;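 active = GFP response relative to DMSO above a set limit, near screen average plus 3 SD, cut at about 150% in these data; inconclusive = fewer than 70 cells counted for the yeast strain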;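 note: median GFP channel fluorescence of the gated AGP1 strain per well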
# Starred values were filed as active, the others as inactive; i = inactive; ? = inconclusive; · = no result shown; + = active, no number; [ ] = remark or other dose. Sampled rows, rich in hits. Any-hit rate of the full collection: about 0.97%.
SMILES,LAP4 TOR yeast,CIT2-GFP yeast,RPL19A TOR yeast,MEP2-GFP yeast,GASC-1 inh,AGP1 TOR yeast
Oc1ccc2ccccc2c1/C=N/c1nc2c(s1)CCCC2,93.8,95.1,96.2,95.4,8.1,95.9
CCc1ccc(CNC(=O)c2ccc3nc(C4CCCCC4)oc3c2)nc1,98.1,92.4,95.2,99.9,5.3,96.2
O=C(Nc1ccc(Cl)cc1)C1C2C=CC3(O2)C1C(=O)N(CCN1CCCCC1)C3C(=O)NC1CCCCC1 (centres undefined),82.6,?,58.5,387.2*[may fluoresce violet],-2.7,17.6
O=C(c1cccc(Cl)c1)N1CCC(N2CCC(C(=O)N3CCCC3)CC2)CC1,88.3,95.6,96.2,97.6,-7.9,97.9
O=C(Nc1ccc(C(=O)N2CCCC2)cc1)c1ccccc1Br,102.5,98.2,99.1,100.6,-8.9,98.9
Cc1noc(C)c1NC(=O)N(C)C[C@H]1Oc2ccc(NC(=O)Cn3cnnn3)cc2C(=O)N([C@H](C)CO)C[C@@H]1C,91.5,98.8,91.8,87.2,66.5*,96.9
CCCN1C2=NS(=O)(=O)CCN2c2ccccc21,85.0,?,·,260.1*[may fluoresce violet],-23.1,30.5
O=C(Cc1ccc(-c2ccccc2)cc1)Nc1ccccc1,95.4,?,56.1,325.7*[may fluoresce violet],-12.4,18.6
O=c1c2ccccc2n(CC(O)CN2CCCCC2)c2ccccc12 (centres undefined),76.2,?,31.6*[may fluoresce violet],168.8,3.5,?
COc1ccc(NC(=O)CN(C)CC(=O)N(C)C2(C#N)CCC(C)CC2)cc1 (centres undefined),104.3,106.4,100.4,102.1,3.1,106.0
COc1cc(/C=C2/SC(=S)N(Cc3ccccc3)C2=O)ccc1O,94.3,109.0,110.5,109.0,-32.8,101.0
COc1ccc(NC(=O)Nc2ccc(F)cc2F)c(C)c1,107.7,92.8,96.5,105.0,0.9,104.2
O=C(NCCc1ccccc1)c1ccc2c(=O)[nH]c3c(C(=O)NCC4CCCO4)sc(=S)n3c2c1 (centres undefined),118.6,109.5,104.1,106.7,4.0,120.5
CC1CCCCN1S(=O)(=O)c1ccc(S(=O)(=O)N2CCCC2)cc1 (centres undefined),93.8,106.0,100.3,105.1,-8.5,104.4
COc1cc(NC(=S)N2CCN(S(=O)(=O)c3ccccc3)CC2)cc(OC)c1,71.4,98.6,109.5,101.0,-3.6,94.7
CC(C)n1cnnc1SCC(=O)NC(=O)c1ccccc1,108.7,100.5,94.2,96.0,3.6,106.8
O=C(Nc1ccc2c(c1)OCO2)c1cnn2c(C(F)(F)F)cc(-c3ccco3)nc12,102.0,108.9,101.2,101.9,-5.2,100.3
Cc1oc(-c2cccc(Cl)c2)nc1CN1CCC(C(=O)NCCCN2CC(C)CC(C)C2)CC1 (centres undefined),74.7,?,16.8*[may fluoresce violet],190.1*[may fluoresce violet],-10.7,?
CCOc1ccccc1C(=O)N1c2ccccc2Sc2ccccc21,81.9,?,·,233.3*[may fluoresce violet],1.2,25.1
COc1ccc(C(=O)Nc2ccc(O)c3ccccc23)cc1OC,99.2,94.6,89.5,94.7,9.8,100.6
O=C(CCNC(=O)c1ccc(Br)cc1)NCC1COc2ccccc2O1 (centres undefined),107.3,89.1,95.6,92.2,·,100.6
Cc1ccccc1N(CC(=O)O)S(C)(=O)=O,94.5,?,53.3,229.4*[may fluoresce violet],4.9,·
COc1ccc(/C=C2\Sc3ccc(C(=O)N4CCc5ccccc5C4)cc3N(C)C2=O)cc1,125.9,98.9,100.6,217.9*,-6.5,91.8
CCCCNc1c(-c2ccc(SC(C)CC)cc2)nc2ccccn12 (centres undefined),161.9*,78.4,84.6,91.0,-4.0,82.6
CC12CCC(C(=O)N3CCc4ccccc43)(CC1=O)C2(C)C (centres undefined),96.0,?,·,282.0*[may fluoresce violet],3.6,31.7
SMILES,LAP4 TOR yeast,CIT2-GFP yeast,RPL19A TOR yeast,MEP2-GFP yeast,GASC-1 inh,AGP1 TOR yeast
CCOC(=O)c1c(O)c2ccccc2n(-c2ccccc2)c1=O,100.4,?,58.1,217.9*[may fluoresce violet],-9.0,?
Cn1ccc(NC(=O)c2ccc(Cl)cc2)n1,+[may fluoresce green],+[may fluoresce green],i,+[may fluoresce green],-0.9,+[may fluoresce green]
O=c1[nH]c(CN(CCO)CCO)nc2c1C1(CCCCC1)Cc1ccccc1-2,86.2,?,42.3*[may fluoresce violet],288.8*[may fluoresce violet],14.1,·
O=c1c2ccccc2n(CC(O)CN2CCOCC2)c2ccccc12 (centres undefined),57.9,?,36.3*[may fluoresce violet],?,-4.0,?
Cc1cccc(OCC(=O)NCC(=O)N/N=C/c2c(C)[nH]c3ccccc23)c1,102.9,107.2,105.2,105.5,1.8,99.6
Oc1ccc(Cl)cc1-c1cc(-c2ccco2)[nH]n1,97.5,100.3,·,251.8*,-2.1,39.3
CCOC(=O)c1c(C)[nH]c(C)c1C(=O)COC(=O)c1cc2ccccc2cc1O,127.1,153.5*,112.0,152.1,-0.5,103.9
CC(C)[C@H](NC(=O)[C@@H]1CSC2c3ccccc3C(=O)N21)C(=O)NCc1ccncc1 (some centres undefined),89.3,?,27.0*[may fluoresce violet],163.0,22.2,?
CCN(CC)C(=O)c1ccc2c3c(cccc13)C(=O)N(CCc1ccc(OC)c(OC)c1)C2=O,118.8,102.6,103.6,176.9*,3.2,98.2
O=C(Cc1ccccc1)NN1C(=O)C2C3C=CC(C3)C2C1=O (centres undefined),109.6,?,60.3,231.6*[may fluoresce violet],4.4,·
Cc1cccc(NC(=O)CN2CCc3cc4c(cc3C2C)OCCCO4)c1 (centres undefined),111.6,96.2,95.1,89.4,1.5,101.2
CCC(c1nnnn1Cc1ccccc1)N(Cc1ccco1)Cc1cc2cc(OC)ccc2[nH]c1=O (centres undefined),89.4,?,67.7,179.8*[may fluoresce violet],1.2,·
O=C(OCCCOC(=O)c1ccc(O)cc1)c1ccc(O)cc1,90.7,95.7,109.6,103.3,3.7,91.8
CC(C#N)(Cc1ccccc1)Nc1ccccc1 (centres undefined),72.1,?,17.2*[may fluoresce violet],?,-3.2,?
CCOC(=O)C1CCN(C/C=C/c2ccccc2[N+](=O)[O-])CC1,96.7,100.1,105.0,111.3,5.5,106.2
Cc1ccc(-n2c(C)cc(/C([O-])=C(/C(=S)Nc3ccc(F)c(Cl)c3)[n+]3ccccc3)c2C)cc1,102.3,?,66.0,178.6*[may fluoresce violet],-6.3,33.4
Cn1cnnc1SCC(=O)Nc1nc(-c2ccc(F)cc2)cs1,199.4*,217.5*,115.6,253.9*,6.6,121.6
CC1CCCCN1CCNC(=O)c1cc2c(-c3ccccc3F)nn(C)c2s1 (centres undefined),102.5,105.1,99.1,101.1,-44.4,102.0
CCCCn1c(N)c(N(CCOC)C(=O)CSc2nnc(-c3ccncc3)n2CCC)c(=O)[nH]c1=O,101.8,99.4,99.0,98.6,6.9,101.2
COc1cc(NC(=O)C2CCCCC2)c(OC)cc1NC(=O)CN1CCCCC1,83.6,?,57.7,249.4*[may fluoresce violet],-11.5,?
Cc1cccn2c(=O)c3cc(C(=O)NCC4CCCO4)c(=N)n(C4CCCC4)c3nc12 (centres undefined),64.2,?,23.5*[may fluoresce violet],?,14.3,?
